According to the supplement of paper PMC8728848:
About 410 targets per protein were measured; listed, in parts, are those with the strongest signals and a random draw of the rest.

Assays:
Assay in all cases: glycan array binding signal (z-score within array); higher = stronger binding
Settings in all cases: glycan notation: IUPAC condensed, linker removed
[1] = molecular target: Fuc(a1-2)Gal(b1-3)GalNAc(b1-3)Gal(a1-4)Gal(b1-4)Glc
Method in brief: (§1)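 The binding signal is a Z-score computed within each array. Data were drawn from 3228 arrays in the Consortium for Functional Glycomics database, restricted to those with a known protein sequence. Scores were averaged over arrays of the same protein sequence at different concentrations or buffers, and over linkers, and negative values can be taken as non-binding.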

[2] = molecular target: Fuc(a1-2)Gal(b1-3)GalNAc(b1-4)[Neu5Ac(a2-3)]Gal(b1-4)Glc
Method in brief: as §1

[3] = molecular target: Fuc(a1-2)Gal(b1-4)[Fuc(a1-3)]GalNAc(b1-3)Gal(b1-4)[Fuc(a1-3)]GlcNAc
Method in brief: as §1

[4] = molecular target: Fuc(a1-2)Gal(b1-4)[Fuc(a1-3)]GalNAc(b1-3)Gal(b1-4)[Fuc(a1-3)]GlcNAc(b1-3)Gal(b1-4)[Fuc(a1-3)]GalNAc
Method in brief: as §1

[5] = molecular target: Fuc(a1-2)Gal(b1-4)[Fuc(a1-3)]GlcNAc
Method in brief: as §1

[6] = molecular target: Fuc(a1-2)[Gal(a1-3)]Gal(b1-4)Glc
Method in brief: as §1

[7] = molecular target: Fuc(a1-3)[Gal(b1-4)]GlcNAc(b1-4)Gal(b1-4)[Fuc(a1-3)]GlcNAc(b1-4)Gal(b1-4)[Fuc(a1-3)]GlcNAc
Method in brief: as §1

[8] = molecular target: Gal(b1-3)GalNAc(b1-4)Gal(b1-4)Glc
Method in brief: as §1

[9] = molecular target: Gal(b1-3)GalNAc(b1-4)[Neu5Ac(a2-3)]Gal(b1-4)Glc
Method in brief: as §1

[10] = molecular target: Gal4S(b1-4)GlcNAc
Method in brief: as §1

[11] = molecular target: Gal6S(b1-4)GlcNAc
Method in brief: as §1

[12] = molecular target: GlcA(b1-6)Gal
Method in brief: as §1

[13] = molecular target: GlcNAc(b1-4)[GlcNAc(b1-6)]GalNAc
Method in brief: as §1

[14] = molecular target: Man(a1-2)Man(a1-2)Man(a1-3)[Man(a1-2)Man(a1-6)[Man(a1-3)]Man(a1-6)]Man(b1-4)GlcNAc(b1-4)GlcNAc
Method in brief: as §1

[15] = molecular target: Neu5Ac(a2-3)Gal
Method in brief: as §1

[16] = molecular target: Neu5Ac(a2-3)Gal(b1-3)[Fuc(a1-4)]GlcNAc
Method in brief: as §1

[17] = molecular target: Neu5Ac(a2-3)Gal(b1-4)GlcNAc
Method in brief: as §1

[18] = molecular target: Neu5Ac(a2-3)Gal6S(b1-4)[Fuc(a1-3)]GlcNAc
Method in brief: as §1

[19] = molecular target: Fuc(a1-2)[GalNAc(a1-3)]Gal(b1-4)[Fuc(a1-3)]GlcNAc
Method in brief: as §1

[20] = molecular target: Fuc(a1-3)[Gal(b1-4)]Glc6S
Method in brief: as §1

[21] = molecular target: Fuc(b1-3)GlcNAc
Method in brief: as §1

[22] = molecular target: Gal(a1-4)Gal(b1-4)Gal
Method in brief: as §1

[23] = molecular target: Gal(b1-2)Gal
Method in brief: as §1

[24] = molecular target: Gal(b1-3)Gal
Method in brief: as §1

[25] = molecular target: Gal(b1-4)GalNAc(b1-3)[Fuc(a1-2)]Gal(b1-4)GlcNAc
Method in brief: as §1

[26] = molecular target: GlcA(b1-3)Gal
Method in brief: as §1

[27] = molecular target: GlcNAc(b1-3)[GlcNAc(b1-4)][GlcNAc(b1-6)]GlcNAc
Method in brief: as §1

[28] = molecular target: Man(a1-2)Man(a1-2)Man(a1-6)[Man(a1-3)]Man
Method in brief: as §1

[29] = molecular target: Man(a1-2)Man(a1-3)[Man(a1-6)]Man(a1-6)[Man(a1-2)Man(a1-3)]Man(b1-4)GlcNAc(b1-4)GlcNAc
Method in brief: as §1

[30] = molecular target: Man(b1-4)GlcNAc
Method in brief: as §1

[31] = molecular target: Neu5Ac(a2-3)Gal(b1-3)GlcNAc
Method in brief: as §1

[32] = molecular target: Neu5Ac(a2-3)Gal(b1-3)GlcNAc6S
Method in brief: as §1

[33] = molecular target: Neu5Ac(a2-3)Gal(b1-4)GlcNAc(b1-3)Gal(b1-3)GlcNAc
Method in brief: as §1

[34] = molecular target: Neu5Ac(a2-8)Neu5Ac(a2-3)[GalNAc(b1-4)]Gal(b1-4)Glc
Method in brief: as §1

[35] = molecular target: Neu5Ac(a2-8)Neu5Ac(a2-8)Neu5Ac(a2-3)[GalNAc(b1-4)]Gal(b1-4)Glc
Method in brief: as §1

[36] = molecular target: Neu5Gc(a2-3)Gal(b1-3)GlcNAc
Method in brief: as §1

B1: DC SIGN CRD (Homo sapiens), Q9NNX6 (protein)
chain: QPCPWEWTFFQGNCYFMSNSQRNWHDSITACKEVGAQLVVIKSAEEQNFLQLQSSRSNRFTWMGLSDLNQEGTWQWVDGSPLLPSFKQYWNRGEPNNVGEEDCAEFSGNGWNDDKCNLAKFWICKKSAWSHPQFEK
glycan array binding signal (z-score) [1]: -0.37
glycan array binding signal (z-score) [2]: -0.377
glycan array binding signal (z-score) [3]: 5.67
glycan array binding signal (z-score) [4]: 3.54
glycan array binding signal (z-score) [5]: 4.18
glycan array binding signal (z-score) [6]: -0.339
glycan array binding signal (z-score) [7]: 5.8
glycan array binding signal (z-score) [8]: -0.385
glycan array binding signal (z-score) [9]: -0.363
glycan array binding signal (z-score) [10]: -0.361
glycan array binding signal (z-score) [11]: -0.39
glycan array binding signal (z-score) [12]: -0.392
glycan array binding signal (z-score) [13]: -0.371
glycan array binding signal (z-score) [14]: 2.91
glycan array binding signal (z-score) [15]: -0.339
glycan array binding signal (z-score) [16]: -0.076
glycan array binding signal (z-score) [17]: -0.387
glycan array binding signal (z-score) [18]: -0.394

B2: MLTim-4 (Mus musculus), Q6U7R4 (protein)
chain: MSKGLLLLWLVTELWWLYLTPAASEDTIIGFLGQPVTLPCHYLSWSQSRNSMCWGKGSCPNSKCNAELLRTDGTRIISRKSTKYTLLGKVQFGEVSLTISNTNRGDSGVYCCRIEVPGWFNDVKKNVRLELRRAT
glycan array binding signal (z-score) [1]: -0.142
glycan array binding signal (z-score) [3]: -0.799
glycan array binding signal (z-score) [4]: 0.195
glycan array binding signal (z-score) [19]: 0.41
glycan array binding signal (z-score) [20]: 2.31
glycan array binding signal (z-score) [21]: -0.108
glycan array binding signal (z-score) [22]: 0.491
glycan array binding signal (z-score) [23]: 1.47
glycan array binding signal (z-score) [24]: 0.543
glycan array binding signal (z-score) [25]: -0.991
glycan array binding signal (z-score) [26]: 6.6
glycan array binding signal (z-score) [12]: 2.97
glycan array binding signal (z-score) [27]: -0.523
glycan array binding signal (z-score) [28]: 0.353
glycan array binding signal (z-score) [29]: -0.137
glycan array binding signal (z-score) [30]: 1.06
glycan array binding signal (z-score) [31]: -0.547
glycan array binding signal (z-score) [32]: 2.45
glycan array binding signal (z-score) [33]: -0.655
glycan array binding signal (z-score) [34]: -0.484
glycan array binding signal (z-score) [35]: -0.741
glycan array binding signal (z-score) [36]: -0.343
